Measurements: PubChem BioAssay AID687028 (Broad Institute, 2013)
The campaign covered roughly 1,400 compounds. About 55 (4%) were called active. No rule for the calls is given here. These entries were drawn from the full list. Where a call stands in place of a potency, no number is given. Potency and affinity values are given separately.

Test: A549 cell toxicity, dose response, cytotoxicity control, plate reader, cherry-pick samples (AID 687028);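 also: cells incubated with compound for three days before reading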
Settings: series mostly up to 19.5 µM

| SMILES | outcome |
| --- | --- |
| COc1ccc(-c2cnc3c(NC(C)=O)cc(-c4ccccc4OC)cn23)cc1OC | inactive |
| O=C(OCc1ccccc1)N1CCC2CC1c1ccc(-c3ccc4c(c3)OCO4)cc12 (stereo unspecified) | inactive |
| Cc1cc(F)ccc1S(=O)(=O)Nc1ncnc2scc(-c3ccc(F)cc3)c12 | inactive |
| C[C@@H]1CN([C@@H](C)CO)C(=O)c2cc(NC(=O)Nc3ccc(C(F)(F)F)cc3)ccc2O[C@@H]1CN(C)C(=O)NC1CCCCC1 | inactive |
| CC1(C(=O)NCc2ccccc2)CN(S(C)(=O)=O)CC(=O)N1CCc1ccccc1F (stereo unspecified) | inactive |
| COc1ccccc1S(=O)(=O)N(C)C[C@H]1Oc2cc(C#CCC(C)C)ccc2S(=O)(=O)N([C@@H](C)CO)C[C@@H]1C | inactive |
| Cc1ccc2oc3c(c(=O)c2c1)C(c1cccc(Cl)c1)N(CCCN1CCOCC1)C3=O (stereo unspecified) | inactive |
| O=C(c1ccc2c(c1)OCO2)N1CCC(Cc2ccccc2)CC1 | inactive |
| O=C(NCc1ccccn1)C(=O)NCC1OCCN1S(=O)(=O)c1ccc(Br)cc1 (stereo unspecified) | inactive |
| CC1(NC(=O)c2cc(Cl)nc3ccccc23)CCS(=O)(=O)C1 (stereo unspecified) | inactive |
| COc1ccc(Cl)cc1N1C(=O)CC(N2CCN(S(=O)(=O)c3ccccc3F)CC2)C1=O (stereo unspecified) | inactive |
| CN(C)c1ccc(-c2cc3ccccc3c(=O)o2)cc1 | inactive |
| Cc1ccc(C)c(C(Nc2ccccc2)c2ccc3ccc(C)nc3c2O)c1 (stereo unspecified) | inactive |
| CCOC(=O)Cc1sc(N)nc1C | inactive |
| O=C(Nc1cccc(Cl)c1)c1ccccc1 | inactive |
| CCCCCNC(=O)c1[nH]c(C(F)(F)F)nc1-c1ccccc1 | inactive |
| COC(=O)c1ccc2nc(C3CCCCC3)c(Cc3ccccc3OC)n2c1 | inactive |
| CCCCNC(=O)c1ccc(NS(=O)(=O)c2ccc3[nH]c(=O)[nH]c3c2)cc1 | inactive |
| CC(=O)Nc1cccc2ncccc12 | inactive |
| COc1cc(NC(C)=O)c2ncccc2c1Br | inactive |
| CCOc1cc(CNCCN2CCOCC2)ccc1OCc1ccccc1Cl | inactive |

| SMILES | outcome |
| --- | --- |
| CC1=NCCN1CCNC(=O)Nc1ccc(C(C)(C)C)cc1 | inactive |
| C[C@H](CO)N1C[C@H](C)[C@H](CN(C)C)Oc2ncc(C#CC3CC3)cc2C1=O | inactive |
| C/C=C/c1ccc([C@H]2[C@@H](CO)N3CCCCN(S(=O)(=O)c4ccccc4)C[C@@H]23)cc1 | inactive |
| C[C@H](CO)N1C[C@H](C)[C@H](CN(C)C(=O)c2ccccc2)Oc2cc(C3=CCCCC3)ccc2S1(=O)=O | inactive |
| Cc1ccc(S(=O)(=O)N(C)C[C@H]2Oc3ccc(NS(=O)(=O)c4ccc(F)cc4)cc3C(=O)N([C@H](C)CO)C[C@@H]2C)cc1 | inactive |
| Cc1cc(O)c(C(C)C)cc1NC(=O)c1ccccc1Cl | inactive |
| Cc1ccc(OCCCCNC(C)c2ccccc2)c(C)c1 (stereo unspecified) | inactive |
| Cc1ccc(NC(=O)C(=O)NCC2CCCN2S(=O)(=O)c2cccs2)cc1 (stereo unspecified) | inactive |
| N#C[C@@H]1[C@H](c2ccc(C#Cc3ccccc3F)cc2)[C@@H](CO)N1C(=O)C1CC1 | inactive |
| COc1ccc(C(C)(NC(C)=O)c2nc(-c3cccc(F)c3)cs2)cc1 (stereo unspecified) | inactive |
| ClCCCc1cn(C[C@H]2CC[C@@H]([C@@H]3CC[C@H](Cn4cc(CCCCl)nn4)O3)O2)nn1 | inactive |
| C[C@H]1CN([C@@H](C)CO)C(=O)c2cccc(NS(=O)(=O)c3ccccc3)c2O[C@@H]1CN(C)Cc1ccc(Cl)c(Cl)c1 | inactive |
| Cc1c(C(=O)OC(C)C)sc(N)c1C(=O)OC(C)C | inactive |
| O=C(NCCNC(=O)c1cc(F)cc(F)c1)c1cc(F)cc(F)c1 | inactive |
| CCCc1nc2ccccc2n1C(C)C(=O)NC(C)(C)C (stereo unspecified) | inactive |
| O=C(NCc1ccccc1)C(c1ccncc1)n1c(=O)c(-c2ccccc2)nc2ccccc21 (stereo unspecified) | inactive |
| COc1ccc2c3c([nH]c2c1)[C@@H](CO)N(C(=O)C1CCOCC1)CC31CN(C)C1 | inactive |
| CN(C)C(=O)c1cccc(-c2ccc3c(c2)[C@@H]2[C@@H](CCN2C(=O)Cc2ccncc2)[C@@H](CO)N3)c1 | inactive |
| COc1ccc(C)cc1NC(=O)C1CCN(S(=O)(=O)c2cccc3cccnc23)CC1 | inactive |
| COc1ccc(CC(=O)Nc2ccc(C)c(S(=O)(=O)N3CCCCCC3)c2)cc1 | inactive |
| O=c1c2cc(Br)ccc2[nH]c(=S)n1Cc1ccccn1 | inactive |

| SMILES | outcome |
| --- | --- |
| CCc1c(C(=O)Nc2cc(C(=O)OC)ccc2C)csc1C | inactive |
| CC(C)(C)c1ccc(C(=O)Nc2ccc3c(c2)C(=O)NC3=O)cc1 | inactive |
| CC(=O)Nc1cccc(OCCCNC(=O)c2ccc(C(C)(C)C)cc2)c1 | inactive |
| CN(C)CC(=O)Nc1ccc2c(c1)[C@@H]1C[C@@H](CC(=O)NC3CCCCC3)O[C@H](CO)[C@@H]1O2 | inactive |
| CC(Oc1ccccc1Cl)C(=O)N1CCOCC1 (stereo unspecified) | inactive |
| COc1cccc(NC(=O)COc2cccc3c2CCNC3=O)c1 | inactive |
| Cc1ccc(NC(=O)C2CCN(S(C)(=O)=O)CC2)cc1Cl | inactive |
| Cc1ccc(C)c(NS(=O)(=O)c2cc(C(=O)NCc3ccncc3)ccc2C)c1 | inactive |
| COc1ccc(NC(=O)N2C[C@@H](O)COC[C@@H]3O[C@H](CC(=O)NC4Cc5ccccc5C4)CC[C@H]32)cc1 | inactive |
| O=C(NCCN1CCC(n2c(=O)[nH]c3ccccc32)CC1)c1ccccc1 | inactive |
| CCOC(=O)[C@]12CCC=C1N(Cc1cccc3ccccc13)C(=O)[C@H](CC(=O)N1CCCC1)C2 | inactive |
| CCOC(=O)[C@]12CCCC=C1N(Cc1ccccc1)C(=O)[C@H](CC(=O)NCc1cccs1)C2 | inactive |
| COC(=O)[C@]12CCCCC=C1N(Cc1cccc3ccccc13)C(=O)[C@H](CC(=O)NCCC(C)C)C2 | inactive |
| CCCCNC(=O)C[C@@H]1C[C@@]2(C(=O)OC)CCCCC=C2N(CCC2=CCCCC2)C1=O | inactive |
| O=C(c1ccc(F)cc1)N1CCC(C(=O)N2CCCc3ccccc32)CC1 | inactive |
| COc1ccccc1CN1[C@H](CO)[C@@H](c2ccccc2)C12CN(C(=O)c1ccccn1)C2 | inactive |
| CCc1cccc(OCCN2CCCC2)c1 | inactive |
| CC1CCN(CCOc2ccc(OCc3ccccc3)cc2)CC1 | inactive |
| CC(OC(=O)c1ccc2c(=O)n3c(nc2c1)CCC3)C(=O)NC1CCCCC1C (stereo unspecified) | inactive |
